# Experimental data as given in ChEMBL document CHEMBL3988442, “University of Dundee, Small-Polar-MMV Screening Library” (2021).
# In all, about 53,000 compounds went through this assay and about 900 (1.7%) showed an effect of 50% or more. This excerpt belongs to a sample that is enriched for strong results.
# System: Mycobacterium tuberculosis
# Assay: Cornell - Phenotypic assay to identify agents that inhibit growth of Mycobacterium tuberculosis
# Assay type: functional
# Design: scale not given: direction of the effect not stated beside the values
# Details: 10 mM as filed; unlikely as a test dose
row,SMILES,Percent Effect [%]
1,CCOCCC1(CNC(=O)c2ccsc2)CCC1,23.41
2,Cc1c(C(=O)N2CCN(C)CC2)n(C)c2ccc(Cl)cc12,29.74
3,O=C(O)CC(CC(=O)N(Cc1ccsc1)C1CC1)c1cccs1 (stereo unspecified),15.88
4,CCOc1ncccc1CNC(=O)NCCNC(=O)c1ccco1,0.1336
5,CN(C)c1nccc(C2CCN(c3ncccn3)CC2)n1,38.24
6,CN1CC(=O)N(c2ccsc2)CC12CCN(S(=O)(=O)C1CC1)C2.O=C(O)C(F)(F)F (stereo unspecified),6.764
7,COc1ccc(NC2CCCN(Cc3cnc(N(C)C)s3)C2)cc1 (stereo unspecified),47.8
8,O=C(NCCN1CCNC1=O)c1cc(-c2ccc(O)cc2)n[nH]1,15.58
9,O=C(NC1CCCCC1)c1ccc(Oc2ccc3nncn3n2)cc1,-7.341
10,Cn1cc(CN2CCc3nc4ccccc4c(=O)n3CC2)cn1,52.34
11,CNc1cc(-c2cccc(CN)c2)c2cc[nH]c2n1,80.74
12,C1CCN(CCN2CCCCC2C2OCCO2)CC1 (stereo unspecified),10.52
13,COCc1nc2cc(NCc3sc(C)nc3C)ccc2o1,97.37
14,CCNC(=O)[C@@H]1C[C@H](NC(=O)Cn2ccnc2)CN1Cc1ccsc1,104.2
15,Cc1cc(C)n(C2CCN(S(=O)(=O)N3CCOCC3)CC2)n1,-10.91
16,COC(=O)CCc1c(C)nc2cc(O)nn2c1C,-35.79
17,c1cnc2[nH]c(C3CCCC3)c(CN3CCOCC3)c2c1,24.1
18,Cc1ncc2c(n1)CN(Cc1nc(-c3cccs3)no1)CC2,-6.861
19,COc1cccc(CNCc2ccccc2Cl)c1O,-0.8125
20,COCc1nc2cc(NCc3ccncc3)ccc2o1,39.69
21,CO[C@@H]1CCN(c2nnc(C)s2)C[C@@H]1Cc1cccc(C)c1.O=C(O)C(F)(F)F,41.6
22,Cc1nc(C)n(CC2CN(Cc3cc(C#N)ccc3F)CCO2)n1 (stereo unspecified),13.34

row,SMILES,Percent Effect [%]
1,Cc1nc(N2CCOCC2)nc2c1CCN(Cc1ccsc1)CC2.O=C(O)C(F)(F)F,27.7
2,Cc1csc(CNC(=O)NCC(O)c2ccccc2)n1 (stereo unspecified),-28.19
3,Cc1nccc(CN2Cc3nccn3CC2c2ccccc2)n1 (stereo unspecified),-4.199
4,CC(=O)Nc1cccc2c1ccn2CC(=O)Nc1n[nH]c(CC(C)C)n1,-27.06
5,CCOC1CCN(C(=O)c2c(Cl)c3ccccc3n2C)CC1,55.05
6,Cn1cc(-c2c(C#N)c(N)nc3c2CCc2[nH]ccc2-3)cn1,95.48
7,CCCc1nnc(N2CC[C@@](O)(C3CCOCC3)[C@H](C)C2)s1,-20.29
8,Cc1cnc(-c2nc(O)c3c(n2)CN(C(=O)C2CCOC2)CC3)cn1 (stereo unspecified),13.55
9,CCCn1c(C)c(CC(=O)N[C@H](C)C(=O)OC)c2c1CC(C)(C)CC2=O,46.36
10,O=C(O)c1coc(COc2cccc(F)c2)n1,15.94
11,Cn1ccc2c(NC(=O)Cn3ncc4c(c3=O)CCCC4)cccc21,50.09
12,CC(C)CN1C(=O)C2(CCN(Cc3nccs3)C2)c2ccccc21.O=C(O)C(F)(F)F (stereo unspecified),25.63
13,Cc1cc2[nH]c(O)nc2cc1NCc1ccccc1,38.01
14,COCCNC(=O)[C@H]1C[C@@H]2CCN(c3ccncn3)C[C@H]2O1.O=C(O)C(F)(F)F,26.18
15,CN1CCOC(CNCC(=O)NCCc2ccc3c(c2)OCCO3)C1 (stereo unspecified),-19.13
16,Cc1nc(NCc2ccccc2)cc(C(C)Cn2nc(C)c(C)c2C)n1 (stereo unspecified),27.52
17,COCC1N(C(=O)Nc2ccccc2)[C@H]2CC[C@]1(O)CC2 (stereo partly specified),-35.59
18,Cc1nc(C)n(C2CCCN(C(=O)Cc3ccc4c(c3)CCC4)C2)n1 (stereo unspecified),13.58
19,C[C@@H]1CN(c2cccnn2)CC[C@@]1(O)C1CCOCC1,-7.399
20,O=C(O)C(F)(F)F.c1coc(CN2CCCn3c(nnc3Cn3cccc3)C2)c1,21.05
21,CC(C)CC(=O)N1Cc2ccccc2CC1C(=O)Nc1nncs1 (stereo unspecified),29.19
22,Cc1nc(C2CCCN(C(=O)c3cc(Cl)c4c(c3)OCO4)C2)no1 (stereo unspecified),12.39

row,SMILES,Percent Effect [%]
1,CC(C)Cn1nc2ccc(S(=O)(=O)N3CCC(C)CC3)cn2c1=O,2.551
2,O=C(NCCc1cccc(Cl)c1)C1CCOCC1,10.9
3,CCSCc1cccc(NCc2cccnc2)c1,73.99
4,CC(=O)N1CCC1c1nc(-c2ccc(C)s2)no1 (stereo unspecified),7.935
5,CCc1noc(C(C)N2CCN(CC(C)C)CC2)n1 (stereo unspecified),-14.43
6,Cc1ccc(-c2cc(N)c(=O)n(CC(=O)NC3CCCCC3)n2)s1,21.23
7,FC1(F)CCN(Cc2ccncc2)CC12CCN(c1cccnc1)C2.O=C(O)C(F)(F)F.O=C(O)C(F)(F)F.O=C(O)C(F)(F)F (stereo unspecified),6.416
8,Fc1cccc(N2CCCC3(CN(Cc4ccccn4)CCO3)C2)c1.O=C(O)C(F)(F)F.O=C(O)C(F)(F)F.O=C(O)C(F)(F)F (stereo unspecified),43.65
9,CN(Cc1ccc(-n2cccn2)cc1)C(=O)CCC(F)(F)F,-2.335
10,c1ccc2ncc(CC3CCNC3)cc2c1 (stereo unspecified),-46.09
11,Cc1cccc(NC(=O)C2CC(=O)n3cnnc3S2)c1 (stereo unspecified),107.8
12,Cc1cc(-c2ccnn2C)nc(C2CCCN(S(C)(=O)=O)C2)n1 (stereo unspecified),51.61
13,CCN1CCn2c(C)cnc2C12CCN(C(=O)C(C)C)CC2.O=C(O)C(F)(F)F.O=C(O)C(F)(F)F,14.47
14,CC(NC(=O)c1cc(-c2cccc(Cl)c2)no1)C(=O)N(C)C (stereo unspecified),9.545
15,Cc1ncccc1C(=O)Nc1cccc(C[S+](C)[O-])c1C (stereo unspecified),11.87
16,COc1cccc(C2CC(=O)Nc3nc(N)sc32)c1OC (stereo unspecified),76.98
17,COc1ccccc1N1CCC(CNCc2cccc(O)c2)C1 (stereo unspecified),38.06
18,CCCc1cc(=O)n(CC(=O)NCCOC)c(-n2nc(C)cc2C)n1,61.91
19,Clc1ccc(CNc2ccc(Cl)cn2)cc1,-25.47
20,c1ccc2oc(CCCN3CCCCC3Cn3cncn3)nc2c1 (stereo unspecified),60.48
21,CC(=O)c1c(C)nn(CC(=O)Nc2ccc(F)cc2)c1C,-30.72
22,Cc1ccc(CN2CCc3onc(C(=O)NCCN(C)C)c3C2)o1.O=C(O)C(F)(F)F.O=C(O)C(F)(F)F,6.093

row,SMILES,Percent Effect [%]
1,CCCc1nnc2sc(CC3CN(Cc4ccccc4)CCO3)nn12 (stereo unspecified),22.38
2,CC(C)c1nn(C)c(N(C)C)c1CNCC(O)c1ccccc1 (stereo unspecified),39.56
3,Cc1noc(C)c1CN1CCC2(CC1)NC(=O)CC2c1cnn(C)c1 (stereo unspecified),47.68
4,CCOc1ccccc1C(=O)NCCC(O)c1ccoc1 (stereo unspecified),22.79
5,Cc1ccc(OCC(=O)Nc2cc(C(=O)O)cc(S(C)(=O)=O)c2)cc1C,18.88
6,c1ccc(-c2cc(CN3C[C@@H]4CC[C@H](C3)N(CC3CC3)C4)on2)cc1,34.91
7,Cc1ncc2c(n1)C1(CCN(C(=O)C3CC3)CC1)OCC2.Cl,55.8
8,CCN1CCN(C(=O)c2cc(-c3ccc(C)o3)n[nH]2)[C@H]2CS(=O)(=O)C[C@H]21,-0.2092
9,O=C(Cc1nc(-c2ccncc2)n[nH]1)N1CCOCC1,-3.393
10,CC(C)n1cnnc1Cn1ccc2ncccc2c1=O,-16.96
11,Fc1ccc(Nc2ccc(C3CCN(Cc4ncc[nH]4)CC3)nc2)nc1,12.33
12,CN(C)[C@H]1CCCCN(C(=O)c2cccc(N3CCS(=O)(=O)CC3)c2)C1,-27.17
13,Cc1ccc(-c2nc(CN3CCC(N4CCNC4=O)CC3)co2)cc1,0.5995
14,O=C(C[C@@H]1COC[C@H]2CN(Cc3ccccn3)C[C@@H]12)N1CCOCC1.O=C(O)C(F)(F)F.O=C(O)C(F)(F)F,6.339
15,CN(C)c1nccnc1C1CCN(c2cnccn2)CC1,17.38
16,Cc1cccc(-c2noc(CN3CC(n4cc(C)cn4)C3)n2)c1,51.38
17,COCc1ncn(Cc2nc(-c3ccc(OC)cc3F)oc2C)n1,-34.66
18,CCC(C)Oc1ccc(CNCCNC(C)=O)cc1OC (stereo unspecified),-42.04
19,Cl.Fc1cccc(CN2CCC(c3cc4ncccc4cn3)CC2)c1F,106.5
20,CCOC(=O)[C@@H]1[C@@H](O)C(=O)N(C)C12CCN(C(=O)OC)CC2,-16.14
21,CC(C)(C)C(=O)NCCC(=O)NC(C)(C)c1ccc2c(c1)OCO2,11.96
22,Cc1noc(Cl)c1CC(=O)N1CCCC1Cn1cccn1 (stereo unspecified),17.08

row,SMILES,Percent Effect [%]
1,COCC(=O)N1C[C@@H](c2cccc(F)c2)[C@H]2[C@H]1CCCCCN2C(C)=O,-30.92
2,Cc1cc2ccccc2n1CCC(=O)N1CCC[C@H]1C(N)=O,9.96
3,Cc1cc(NCc2cccc(C#N)c2)ccc1C(=O)N(C)C,22.32
4,Cc1ccc(CN(CCCN(C)C)Cc2cnc(N(C)C)nc2)o1.O=C(O)CC(O)(CC(=O)O)C(=O)O,-2.664
5,Cc1cc(C)c2[nH]c(=O)c(CN3CCCC(O)(CO)C3)cc2c1 (stereo unspecified),23.96
6,CCCn1cc(-c2ccnc(NC3CCc4ccccc4C3)n2)c(C)n1 (stereo unspecified),8.734
7,CNC(=O)C1CN(Cc2ccc(C#N)cc2F)c2ccccc2O1 (stereo unspecified),105.9
8,COCCCN(C)c1nc(-c2ccncc2)nc(C)c1C,79.79
9,O=C1CC(c2ccccc2)c2c(c(C(=O)O)cn2-c2ccccc2)N1 (stereo unspecified),15.99
10,CC1CCN(c2ccc(C(=O)N3CCCC3c3nncn3C)cn2)CC1 (stereo unspecified),-18.06
11,O=C(O)C1CN(c2cccc(F)c2)CCO1 (stereo unspecified),-11.48
12,CCNC(=O)N1CCN(c2nc3ccccc3n2C)CC1,17.71
13,CCn1cc2c(n1)C(COC)CN(Cc1ccccn1)C2 (stereo unspecified),96.31
14,O=C(NCCn1ccnc1)N1CCN(c2nccs2)CC1,-3.95
15,CC(=O)NCc1ccc(-c2ccccc2C(=O)O)cn1,56.71
16,CN1CCN([C@@H]2CN(C(=O)c3cc4cccc(F)c4[nH]3)C[C@H]2O)CC1,38.63
17,CC(=O)N1CCN(Cc2ccc(OCc3nccn3C)cc2)CC1,-16.77
18,COC(=O)CCNC(=O)c1ccoc1CN1c2ccccc2CC1C (stereo unspecified),59.33
